aSyn yeast inh: rescues yeast growth from alpha-synuclein toxicity; Yeast expressing alpha-synuclein, growth rescue, BacTiter-Glo, 24 h; AID 652106; 370,000 compounds, 0.14% hits; Potency, µM (top dose mostly 46.1 µM), for inactives: at the highest dose growth rescue (activation), actives largely listed as activators; note: % of control where 0% means no effect; nearly all actives have a fitted effect of over 65% in size
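Galactose-induced alpha-syn yeast (OD600=0.02, raffinose-pregrown) + pinned cpd, 24 hr, 30 deg C; growth by BacTiter-Glo luminescence. Growth restoration scores as activation.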
FUS suppressor: suppressors of FUS proteinopathy in yeast | S. cerevisiae FUS-expressing, growth rescue, OD600, 24 h | Potency, µM (doses to about 76.6 µM), most hits filed as activators | 390,000 compounds, 0.24% hits | AID 1347120;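 note: plate controls were DMSO vehicle for no effect and reference control for full effect; nearly all actives have a fitted effect of over 55% in size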
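Yeast expressing FUS under galactose induction, OD 0.005 in 2% galactose medium; compounds in a dilution series, 24 h at 30C. Growth rescue by absorbance at 600 nm; CP55940 positive control, DMSO negative.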
Mito fusion act: mitochondrial division inhibition or fusion activation. S. cerevisiae fusion-defective mutant growth rescue, CellTiterGlo 48 h. Potency, µM (highest dose often 46.1 µM), for inactives: at the top dose growth rescue (activation), actives largely listed as activators. 320,000 compounds, 0.23% hits. AID 485298; note: % of control where 0% means no effect; nearly all actives have a fitted effect of over 45% in size
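Temperature-sensitive fusion-defective S. cerevisiae (e.g. fzo1-1, mgm1-5) were grown with compound in YPEG medium (3% ethanol, 3% glycerol) for 48 hours at 37C. Growth rescue was measured as viability by CellTiterGlo luminescence after 10 minutes at ambient.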
TDP43 rescue: rescues yeast growth from TDP-43 toxicity. AID 652104. 410,000 compounds, 1.8% hits. TDP-43 expressing yeast growth rescue, BacTiter-Glo, 24 h. Potency, µM (top dose mostly 46.1 µM), for inactives: at the top dose growth rescue (activation), usual class: activators; note: % of control where 0% means no effect; nearly all actives have a fitted effect of over 50% in size
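Readout is BacTiter-Glo luminescence of cell growth, so inhibitors register as activators. TDP-43-expressing yeast at OD600=0.02 in galactose medium, after raffinose pregrowth to mid-log, were incubated with compound for 24 hr at 30 deg C.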
Abeta rescue: A-beta toxicity reversal in yeast; yeast expressing A-beta42, growth rescue, OD600, 48 h; response scale: 0% DMSO, 100% iron-clioquinol control; Potency, µM (titrated, usually from 46.1 µM), hits mostly activators; 410,000 compounds, 0.063% hits; note: nearly all actives have a fitted effect of over 55% in size
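Yeast growth medium received pinned compounds, then yeast cells expressing toxic A-beta were added; plates incubated at 30 C for 48 hr. Growth read as absorbance at 600 nm, normalized to DMSO and equimolar FeCl3 plus clioquinol controls.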
Numbers without * were called inactive; i = inactive; u = inconclusive; x = no result shown. This is a sample that favours compounds with a hit; in the whole collection about 2.2% have one here. Calls come from the whole dose curve; as a rule, active = well fitted curve in the direction sought with a large enough effect; inconclusive = small, poorly fitted or top-dose-only effect, or another doubt; inactive = no such curve, though single readings can be large; an effect the other way counts as inactive or inconclusive. Potency is the fitted concentration of half-maximal effect.

SMILES	aSyn yeast inh	FUS suppressor	Mito fusion act	TDP43 rescue	Abeta rescue
O=c1c2c3c(sc2nc2n1CCCS2)CCCC3	0%	i	16%	18µM*	i
CC(=O)N1CCc2cc(CNS(=O)(=O)c3ccc(C(C)(C)C)cc3)ccc21	x	u	x	29%	i
Cc1ccc(C)c(N2CCN(C(=O)c3cc(S(=O)(=O)N4CCC(C)CC4)cn3C)CC2)c1	x	i	x	22%	i
CCOC(=O)[C@@H]1[C@H]2COc3cc(OC)ccc3[C@@H]2N2C(=O)N(c3ccc(Cl)cc3)C(=O)[C@]12C	-4%	28µM*	x	7%	i
CC(=O)CCC1C2C(O)C(C(C)C)C(OC(=O)/C=C/c3ccccc3)CC12C (stereo not given)	6%	i	3.5µM*	20%	i
O=C(NCCN1C(=O)C2C3C=CC(C3)C2C1=O)c1cc(Cl)cc(Cl)c1 (stereo not given)	x	i	x	x	x
CCn1cc(C(=O)N2CCN(c3ccccc3OC)CC2)c(=O)c2cc(S(=O)(=O)N3CCC(C)CC3)ccc21	x	i	x	11%	i
Cc1ccc(CCNC(=O)CCCn2nc(C)c3c(C)n(-c4ccccc4)nc3c2=O)cc1	x	i	x	8%	i
OCCCn1c(C2CCCN2c2nc(-c3ccc(F)cc3)cs2)nc2cc(Cl)c(Cl)cc21 (stereo not given)	-5%	35µM*	x	15%	i
COc1ccc(NC(c2ccc(F)cc2)c2nnc(-c3ccccc3Cl)o2)cc1Cl (stereo not given)	x	u	x	24%	i
C#CCOc1c(Br)cc(/C=C2/C(=O)ON=C2C)cc1OCC	3%	i	12%	16µM*	u
C=C1C(=O)[C@]23C[C@H]1CC[C@H]2[C@]1(C)CCC[C@@](C)(C(=O)OC)[C@H]1C[C@@H]3O	x	i	x	x	x
O=C(c1ccc2c(c1)N(Cc1ccc(Cl)cc1)C(=O)c1ccccc1S2(=O)=O)N1CCCCCC1	x	28µM*	x	18%	i
CC(=O)Nc1nc(-c2ccc(Cl)cc2)nc(C)c1C(C)=O	0%	i	-8%	35µM*	i
CCOCCCNC(=S)N1CCN(c2nc(-c3ccc(F)cc3)cs2)CC1	4%	i	-2%	25µM*	u
NC(=O)CSc1nnnn1-c1cccc(O)c1	x	i	-6%	14%	i
Nc1ccc(N2CCN(c3ccc(Cl)c(Cl)c3)CC2)cc1	12%	x	13µM*	8.9µM*	i
CCOc1ccc2ncc(S(=O)(=O)c3ccccc3)c(N3CCN(c4ccccc4)CC3)c2c1	-4%	i	x	19%	i
Cc1ccc(CSc2ccc3nnc(-c4cccnc4)n3n2)cc1	-1%	i	15%	7%	i
Cc1ccc(Cn2c(-c3ccccc3)nc3ccccc32)cc1	x	i	x	25µM*	i
Cn1ccc2c(-c3ccc4c(c3)OCCO4)cc3c(c21)C1CCC3O1 (stereo not given)	-13%	u	x	22µM*	i
CCOC(=O)N1CCN(C(=O)C[C@@H]2C(=O)N(Cc3ccc(OC)cc3)/C3=C/CCCCC[C@@]32C(=O)OCC)CC1	x	i	x	x	x
Cc1cc(Cl)ccc1OCC(=O)Nc1cccc(-c2nc3ccccc3o2)c1	0%	x	x	x	x
CSc1ccccc1NC(=O)C1(C)CCN1C(=O)Cc1ccc(Cl)cc1Cl (stereo not given)	9%	i	x	0%	i
CCOC(=O)CNC(=O)C1CCCc2c1[nH]c1ccc(Cl)cc21 (stereo not given)	9%	i	u	13µM*	u
SMILES	aSyn yeast inh	FUS suppressor	Mito fusion act	TDP43 rescue	Abeta rescue
CN1C(=O)C[C@@](C#N)(C(=O)N2CCOCC2)[C@H]1c1ccccc1	x	i	x	x	x
COc1cc(/C=C/C(=O)OCC(=O)NCCC2=CCCCC2)cc(OC)c1OC	14%	i	x	35µM*	i
O=C(CCCOC(=O)c1ccc(O)cc1O)c1ccccc1	8%	i	18%	u	i
COc1ccc(OC)c(/C=C2\SC(N3CCCC(C)C3)=NC2=O)c1 (stereo not given)	1%	i	13µM*	17%	i
CCN1CCCCC(NC(=O)c2ccccc2C)C1=O (stereo not given)	x	i	x	x	x
COc1ccc(OC)c(C2=CC(=O)C[C@H](c3ccc4c(c3)OCO4)C2)c1	2%	u	u	25µM*	i
COC(=O)c1ccc2nc(-c3ccco3)c(Cc3cccc(F)c3)n2c1	u	i	x	14µM*	i
CC(C)NC(=O)NC(=O)COC(=O)C1CCCN1C(=O)c1cccs1 (stereo not given)	-3%	i	-4%	-7%	i
Cc1cccc(N2CCN(C(=O)c3cc4c(=O)n(C)c5ccccc5c4s3)CC2C)c1 (stereo not given)	x	i	x	6%	i
Cn1c(SCC(=O)Nc2ccccc2-c2ccccc2)nnc1-c1cnccn1	x	i	x	x	x
CCC(C)Sc1ccc([C@@H]2[C@@H]3C(=O)N(CC)C(=O)[C@@H]3[C@]3(C(=O)OC)CCCCN23)cc1OC (stereo not given in full)	15%	u	x	35µM*	i
COc1ccc(NC(=O)CC2C(=O)N(c3ccccc3)C(=O)N2Cc2cccnc2)cc1 (stereo not given)	x	i	x	8%	i
CCN1CCN(c2ccc(NC(=O)CCc3c(C)nc4c(-c5ccccc5)c(C)nn4c3C)cc2)CC1	-4%	i	-3%	17%	i
COc1cc(/C=C2\SC(N3CCC(C)CC3)=NC2=O)ccc1O	-10%	i	-16%	11µM*	i
CCCc1ccc(-c2csc(NC(=O)C3=COCCO3)n2)cc1	-5%	i	u	16µM*	i
Cc1ccc(Sc2c([N+](=O)[O-])c(=O)n(C)c3ccccc23)cc1	3%	i	1%	0%	i
COc1ccc2c(c1)CCCN2C(=O)C1CCCN(S(=O)(=O)c2c(C(C)C)cc(C(C)C)cc2C(C)C)C1 (stereo not given)	x	i	x	x	x
CC1=C(C(=O)N2CCCCC2)C2(CCC(C)CC2)OC1=O (stereo not given)	-1%	i	11%	0%	i
O=C(COC(=O)c1nc(Cl)ccc1Cl)Nc1ccc(Cl)cc1	0%	i	-9%	16µM*	i
c1ccc2c(c1)ccc1ccccc12	-3%	i	x	0%	i
CC(=O)N1CCCc2ccc(NC(=O)c3ccc(C(F)(F)F)cc3)cc21	x	i	x	10%	i
CC1=CC2=NC(=O)/C(=C\c3cccn3CCOc3cc(C)cc(C)c3)C(=N)N2O1	9%	i	20µM*	u	i
COc1ccc(S(=O)(=O)N2CCN(c3nc(-c4cccs4)nc4ccccc34)CC2)cc1	-4%	x	x	x	x
Cc1nc(Nc2ccccc2)sc1C(=O)Nc1ccccc1	-1%	i	1%	10µM*	i
O=C(CSc1nnc(CNc2ccc(Cl)cc2)o1)Nc1nc2c(s1)CCCC2	-5%	35µM*	0%	19%	i
